Where “and” joins values, the source holds several entries; their conditions need not be identical. Equal entries are not always repeated. Records with an inconclusive call do not appear. Entries that show only a call come without a potency. Some compounds were tested as several samples or in several runs, with calls that do not always agree. Calls of active or inactive are those of the source. Calls follow the shape of the dose curve; as a rule, active = well fitted curve in the direction sought with a large enough effect; inconclusive = small, poorly fitted or top-dose-only effect, or another doubt; inactive = no such curve, though single readings can be large; an effect the other way counts as inactive or inconclusive.
What was measured:
[1] = S16 Schwann cell PMP22 intronic element firefly luciferase assay (AID 624032); also: nearly all actives have a fitted effect of over 30% in size
Procedure, shortened: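 Rat S16 Schwann cells stably carrying a PMP22 intronic element-driven Fluc reporter were seeded overnight, then exposed to compounds for 24 h at 37 °C. Luminescence was normalized to PTC124 (positive control) and DMSO (0% activity).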

ATS95 = test: qHTS profiling for inhibitors of Plasmodium falciparum proliferation (AID 504749); also: nearly all actives have a fitted effect of over 60% in size; settings: P. falciparum in erythrocytes, SYBR Green DNA, 72 h; series mostly up to 28.7 µM
Procedure, shortened: (§1)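 Quantitative HTS: compounds pinned into medium, infected erythrocytes added (0.3% parasitemia, 2.5% hematocrit), 72 h culture at 37 C under 5% CO2. Saponin/Triton lysis with SYBR Green I, overnight RT, then fluorescence read.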

CP203 = test: as above; settings: P. falciparum in erythrocytes, SYBR Green DNA, 72 h; series mostly up to 28.7 µM
Procedure, shortened: as §1

CP215 = test: as above; settings: P. falciparum in erythrocytes, SYBR Green DNA, 72 h; series mostly up to 28.7 µM
Procedure, shortened: as §1

CP247 = test: as above; settings: P. falciparum in erythrocytes, SYBR Green DNA, 72 h; series mostly up to 28.7 µM
Procedure, shortened: as §1

CP260 = test: as above; settings: P. falciparum in erythrocytes, SYBR Green DNA, 72 h; series mostly up to 28.7 µM
Procedure, shortened: as §1

CP266 = test: as above; settings: P. falciparum in erythrocytes, SYBR Green DNA, 72 h; series mostly up to 28.7 µM
Procedure, shortened: as §1

CP268 = test: as above; settings: P. falciparum in erythrocytes, SYBR Green DNA, 72 h; series mostly up to 28.7 µM
Procedure, shortened: as §1

CP291 = test: as above; settings: P. falciparum in erythrocytes, SYBR Green DNA, 72 h; series mostly up to 28.7 µM
Procedure, shortened: as §1

CP297 = test: as above; settings: P. falciparum in erythrocytes, SYBR Green DNA, 72 h; series mostly up to 28.7 µM
Procedure, shortened: as §1

CP325 = test: as above; settings: P. falciparum in erythrocytes, SYBR Green DNA, 72 h; series mostly up to 28.7 µM
Procedure, shortened: as §1

CP335 = test: as above; settings: P. falciparum in erythrocytes, SYBR Green DNA, 72 h; series mostly up to 28.7 µM
Procedure, shortened: as §1

DIV14 = test: as above; settings: P. falciparum in erythrocytes, SYBR Green DNA, 72 h; series mostly up to 28.7 µM
Procedure, shortened: as §1

DIV17 = test: as above; settings: P. falciparum in erythrocytes, SYBR Green DNA, 72 h; series mostly up to 28.7 µM
Procedure, shortened: as §1

P93_24 = test: as above; settings: P. falciparum in erythrocytes, SYBR Green DNA, 72 h; series mostly up to 28.7 µM
Procedure, shortened: as §1

PC26 = test: as above; settings: P. falciparum in erythrocytes, SYBR Green DNA, 72 h; series mostly up to 28.7 µM
Procedure, shortened: as §1

PC49 = test: as above; settings: P. falciparum in erythrocytes, SYBR Green DNA, 72 h; series mostly up to 28.7 µM
Procedure, shortened: as §1

7G8 = test: as above; settings: P. falciparum in erythrocytes, SYBR Green DNA, 72 h; series mostly up to 28.7 µM
Procedure, shortened: as §1

GB4 = test: as above; settings: P. falciparum in erythrocytes, SYBR Green DNA, 72 h; series mostly up to 28.7 µM
Procedure, shortened: as §1

ICS = test: as above; settings: P. falciparum in erythrocytes, SYBR Green DNA, 72 h; series mostly up to 28.7 µM
Procedure, shortened: as §1
Potency is read from the fitted curve at half-maximal effect.

Row | SMILES | Potency [1] | Potency (ATS95) | Potency (CP203) | Potency (CP215) | Potency (CP247) | Potency (CP260) | Potency (CP266) | Potency (CP268) | Potency (CP291) | Potency (CP297) | Potency (CP325) | Potency (CP335) | Potency (DIV14) | Potency (DIV17) | Potency (P93_24) | Potency (PC26) | Potency (PC49) | Potency (7G8) | Potency (GB4) | Potency (ICS)
1 | CCCSS/C(CCO)=C(/C)N(C=O)Cc1cnc(C)nc1N | 10200 nM (active) | inactive | inactive | inactive | inactive | inactive | inactive | inactive | inactive | inactive | inactive | inactive | inactive | inactive | inactive | inactive | inactive |  |  | 
2 | C=C1C(n2cnc3c(=O)[nH]c(N)nc32)C[C@H](O)[C@H]1CO (some centres undefined) | inactive |  |  | inactive | inactive |  | inactive |  |  | inactive |  |  |  |  |  |  |  | 12600 nM (active) |  | 
3 | CC(C)(C)NC[C@H](O)CSc1nc(-c2ccc(C(N)=O)s2)cs1 | inactive | inactive | inactive | inactive | inactive |  | inactive | inactive | inactive | inactive | inactive | inactive |  |  | inactive | inactive | inactive |  | inactive | 
4 | CC1CCC(O)C/C1=C\C=C1/CCCC2(C)C1CCC2C(C)/C=C/C(C)C(C)C (centres undefined) | inactive | inactive | inactive | inactive |  | inactive | inactive | inactive | inactive |  | inactive |  |  |  |  |  | inactive |  |  | 11200 nM (active)
5 | Cc1c(C)c2c(c(C)c1O)CCC(C)(CCCC(C)CCCC(C)CCCC(C)C)O2 (centres undefined) | inactive | inactive | inactive | inactive | inactive | inactive | inactive | inactive | inactive |  | inactive | inactive | inactive | inactive | inactive | inactive | inactive |  | inactive | 
6 | CC1(C)SC2[C@@H](N=CN3CCCCCC3)C(=O)N2[C@H]1C(=O)O (some centres undefined) | inactive | inactive | inactive |  | inactive | inactive | inactive | inactive | inactive |  | inactive | inactive |  | inactive | inactive | inactive | inactive |  | inactive | 
7 | CCC(C(=O)C(C)C(O)C(C)CCc1ccc(C)c(O)c1C(=O)O)C1OC(CC)(C2CC[C@@](O)(CC)C(C)O2)CC1C (some centres undefined) | 1810 nM (active) | 891 nM (active) | 849 nM (active) | 849 nM (active) | 794 nM (active) | 631 nM (active) | 1350 nM (active) | 849 nM (active) | 478 nM (active) | 601 nM (active) | 953 nM (active) | 426 nM (active) | 953 nM (active) | 849 nM (active) | 794 nM (active) | 849 nM (active) | 2000 nM (active) | 501 nM (active) | 0.757 µM (active) | 631 nM (active)
8 | CC(C)C(=O)OCC(=O)[C@@]12OC(C3CCCCC3)O[C@@H]1CC1C3CCC4=CC(=O)C=C[C@]4(C)C3[C@@H](O)C[C@@]12C (some centres undefined) |  | 708 nM (active) |  |  | 1000 nM (active) | 708 nM (active) | 1350 nM (active) |  |  |  |  | 601 nM (active) | 1510 nM (active) | 1350 nM (active) | 891 nM (active) |  | 1120 nM (active) | 447 nM (active) | 1.07 µM (active) | 794 nM (active)
9 | Cn1cc(C(=O)[C@@H]2CCc3[nH]cnc3C2)c2ccccc21 | inactive | inactive | inactive | inactive | inactive | inactive | inactive | inactive | inactive | inactive | inactive | inactive | inactive | inactive | inactive | inactive | inactive |  | inactive | inactive
10 | CNC1=CN(O)C(c2ccccc2)=c2cc(Cl)ccc2=N1 |  | 5010 nM (active) | 4260 nM (active) | 4.26 µM (active) and 10.7 µM (active) |  | 7.94 µM (active) and inactive | 4780 nM (active) | 4260 nM (active) | 3380 nM (active) | 4260 nM (active) |  | 3790 nM (active) | 1510 nM (active) | 2130 nM (active) |  | 4260 nM (active) | inactive | inactive | 953 nM (active) and 15.1 µM (active) | 3980 nM (active)
11 | CC1OC(OC2C(O)CC(OC3C(O)CC(OC4CCC5(C)C(CCC6C5CCC5(C)C(C7=CC(=O)OC7)CCC65O)C4)OC3C)OC2C)CC(O)C1O (centres undefined) |  |  | inactive | inactive | inactive | inactive | inactive | inactive | inactive | inactive | inactive |  |  |  | inactive |  | inactive | 12600 nM (active) |  | 
12 | CCN(CC)C(=O)[C@@]1(c2ccccc2)C[C@@H]1CN | inactive | inactive | inactive | inactive | inactive | inactive | inactive | inactive | inactive | inactive | inactive | inactive |  |  | inactive |  | inactive |  | inactive | inactive
13 | Cc1cc2nc3c(=O)[nH]c(=O)nc-3n(CC(O)C(O)C(O)COP(=O)(O)O)c2cc1C (centres undefined) |  | inactive | inactive | inactive |  | inactive | inactive | inactive | inactive | inactive | inactive | inactive |  | inactive | inactive | inactive | inactive | inactive | inactive | inactive
14 | CCC(=O)O[C@]1(C(=O)CCl)[C@@H](C)CC2C3C[C@H](F)C4=CC(=O)C=CC4(C)[C@@]3(F)C(O)CC21C (some centres undefined) |  | 6310 nM (active) |  | 10700 nM (active) | 12600 nM (active) | 11200 nM (active) |  | 12000 nM (active) | 13500 nM (active) | 10700 nM (active) | 16900 nM (active) | 10700 nM (active) | 4260 nM (active) | 4260 nM (active) | 10000 nM (active) | 12000 nM (active) |  | 1580 nM (active) | 7.57 µM (active) | 2820 nM (active)
